Among the data in paper PMC11006913 are binding signal values, retold here.

Positions count from the first letter of the chain named.

What all share (assay): PBM; 200 nM protein, PBS
Settings in all cases: dsDNA, one strand shown

For test [1], the target named is T1, SIX6 (Homo sapiens, UniProt O95475 114-200, L167I).
T1 sequence: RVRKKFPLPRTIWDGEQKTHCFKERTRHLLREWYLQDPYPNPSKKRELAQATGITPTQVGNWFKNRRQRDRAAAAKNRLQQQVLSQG

Test [2] concerns the target T2, SIX6 (Homo sapiens, UniProt O95475 114-200, L143V).
T2 sequence: T1 sequence with L30V, I54L

Test [3] deals with T3, SIX6 (Homo sapiens, UniProt O95475 114-200, H141N).
T3 sequence: T1 sequence with H28N, I54L

Test [4] has as its target T4, SIX6 (Homo sapiens, UniProt O95475 114-200, T165P).
T4 sequence: T1 sequence with T52P, I54L

Test [5] addresses T5, SIX6 (Homo sapiens, UniProt O95475 114-200, L167M).
T5 sequence: T1 sequence with I54M

The target in test [6] is T6, SIX6 (Homo sapiens, UniProt O95475 114-200, L143M).
T6 sequence: T1 sequence with L30M, I54L

Test [7] deals with T7, SIX6 (Homo sapiens, UniProt O95475 114-200, L143I).
T7 sequence: T1 sequence with L30I, I54L

In test [8] the target is T8, SIX6 (Homo sapiens, UniProt O95475 114-200, T165G).
T8 sequence: T1 sequence with T52G, I54L

Test [9] concerns the target T9, SIX6 (Homo sapiens, UniProt O95475 114-200, T139Q).
T9 sequence: T1 sequence with T26Q, I54L

In test [10] the target is T10, SIX6 (Homo sapiens, UniProt O95475 114-200, T165A).
T10 sequence: T1 sequence with T52A, I54L

Test [11] deals with T11, SIX6 (Homo sapiens, UniProt O95475 114-200, L167V).
T11 sequence: T1 sequence with I54V

The target of test [12] is T12, SIX6 (Homo sapiens, UniProt O95475 114-200).
T12 sequence: T1 sequence with I54L

In test [13] the target is T13, SIX6 (Homo sapiens, UniProt O95475 114-200, T165I).
T13 sequence: T1 sequence with T52I, I54L

Test [14] has as its target NKX3-2 (Homo sapiens, UniProt P78367 192-278, P234S).
Test [15] deals with NKX3-2 (Homo sapiens, UniProt P78367 192-278).
Chain of NKX3-2 (Homo sapiens, UniProt P78367 192-278) (P78367 192-278): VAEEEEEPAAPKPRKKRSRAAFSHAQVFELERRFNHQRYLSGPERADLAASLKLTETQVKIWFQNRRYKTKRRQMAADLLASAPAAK

Chain of NKX3-2 (Homo sapiens, UniProt P78367 192-278, P234S) (P78367 192-278 P234S): as the sequence (P78367 192-278) above, with P43S counted along it

On to AGCGGGCC, for which the binding signal with SIX6 [1] is 9.04 upbm affinity estimate (log intensity, higher = more binding, comparable within an allelic series); in the test with SIX6 [2] it was 8.92 upbm affinity estimate (log intensity, higher = more binding, comparable within an allelic series); in the test with SIX6 [3] it was 8.88 upbm affinity estimate (log intensity, higher = more binding, comparable within an allelic series); in the test with SIX6 [4], 8.96 upbm affinity estimate (log intensity, higher = more binding, comparable within an allelic series); in the test with SIX6 [5], 8.96 upbm affinity estimate (log intensity, higher = more binding, comparable within an allelic series); with SIX6 [6], 8.83 upbm affinity estimate (log intensity, higher = more binding, comparable within an allelic series). Further, the binding signal in the test with SIX6 [7] was 8.88 upbm affinity estimate (log intensity, higher = more binding, comparable within an allelic series); with SIX6 [8] it was 8.84 upbm affinity estimate (log intensity, higher = more binding, comparable within an allelic series); in the test with SIX6 [9], 9.03 upbm affinity estimate (log intensity, higher = more binding, comparable within an allelic series); with SIX6 [10] it was 8.98 upbm affinity estimate (log intensity, higher = more binding, comparable within an allelic series); with SIX6 [11], 8.99 upbm affinity estimate (log intensity, higher = more binding, comparable within an allelic series); with SIX6 [12] it was 8.89 upbm affinity estimate (log intensity, higher = more binding, comparable within an allelic series). Further, the binding signal in the test with SIX6 [13] was 8.98 upbm affinity estimate (log intensity, higher = more binding, comparable within an allelic series).

Take GGCGACCC: the binding signal is 8.98 upbm affinity estimate (log intensity, higher = more binding, comparable within an allelic series) in the test with SIX6 [1]; 8.85 upbm affinity estimate (log intensity, higher = more binding, comparable within an allelic series) with SIX6 [2]; 9.03 upbm affinity estimate (log intensity, higher = more binding, comparable within an allelic series) with SIX6 [3]; 8.9 upbm affinity estimate (log intensity, higher = more binding, comparable within an allelic series) in the test with SIX6 [4]; 8.99 upbm affinity estimate (log intensity, higher = more binding, comparable within an allelic series) in the test with SIX6 [5]; 9.09 upbm affinity estimate (log intensity, higher = more binding, comparable within an allelic series) in the test with SIX6 [6]. Also, the binding signal in the test with SIX6 [7] was 8.97 upbm affinity estimate (log intensity, higher = more binding, comparable within an allelic series); in the test with SIX6 [8] it was 9.01 upbm affinity estimate (log intensity, higher = more binding, comparable within an allelic series); with SIX6 [9], 9.15 upbm affinity estimate (log intensity, higher = more binding, comparable within an allelic series); with SIX6 [10] it was 9.04 upbm affinity estimate (log intensity, higher = more binding, comparable within an allelic series); in the test with SIX6 [11] it was 8.91 upbm affinity estimate (log intensity, higher = more binding, comparable within an allelic series); in the test with SIX6 [12], 9.01 upbm affinity estimate (log intensity, higher = more binding, comparable within an allelic series). The binding signal in the test with SIX6 [13] was 9.02 upbm affinity estimate (log intensity, higher = more binding, comparable within an allelic series).

With CCCTCTGC, the binding signal with SIX6 [1] is 8.98 upbm affinity estimate (log intensity, higher = more binding, comparable within an allelic series); with SIX6 [2], 8.83 upbm affinity estimate (log intensity, higher = more binding, comparable within an allelic series); with SIX6 [3], 9.02 upbm affinity estimate (log intensity, higher = more binding, comparable within an allelic series); with SIX6 [4], 8.85 upbm affinity estimate (log intensity, higher = more binding, comparable within an allelic series); with SIX6 [5], 8.95 upbm affinity estimate (log intensity, higher = more binding, comparable within an allelic series); with SIX6 [6], 9.06 upbm affinity estimate (log intensity, higher = more binding, comparable within an allelic series). Further, the binding signal with SIX6 [7] is 8.9 upbm affinity estimate (log intensity, higher = more binding, comparable within an allelic series); with SIX6 [8], 9.1 upbm affinity estimate (log intensity, higher = more binding, comparable within an allelic series); in the test with SIX6 [9], 9.06 upbm affinity estimate (log intensity, higher = more binding, comparable within an allelic series); in the test with SIX6 [10] it was 9.06 upbm affinity estimate (log intensity, higher = more binding, comparable within an allelic series); in the test with SIX6 [11] it was 8.95 upbm affinity estimate (log intensity, higher = more binding, comparable within an allelic series); in the test with SIX6 [12] it was 9.05 upbm affinity estimate (log intensity, higher = more binding, comparable within an allelic series). For the same sequence, the binding signal with SIX6 [13] is 8.97 upbm affinity estimate (log intensity, higher = more binding, comparable within an allelic series).

For the sequence GGGTATCA, the binding signal in the test with SIX6 [1] is 11.7 upbm affinity estimate (log intensity, higher = more binding, comparable within an allelic series); in the test with SIX6 [2], 10.5 upbm affinity estimate (log intensity, higher = more binding, comparable within an allelic series); with SIX6 [3], 11.7 upbm affinity estimate (log intensity, higher = more binding, comparable within an allelic series); in the test with SIX6 [4], 9.44 upbm affinity estimate (log intensity, higher = more binding, comparable within an allelic series); in the test with SIX6 [5], 11 upbm affinity estimate (log intensity, higher = more binding, comparable within an allelic series); with SIX6 [6], 11.4 upbm affinity estimate (log intensity, higher = more binding, comparable within an allelic series). Besides, the binding signal with SIX6 [7] was 10.6 upbm affinity estimate (log intensity, higher = more binding, comparable within an allelic series); with SIX6 [8] it was 11.8 upbm affinity estimate (log intensity, higher = more binding, comparable within an allelic series); with SIX6 [9], 11.6 upbm affinity estimate (log intensity, higher = more binding, comparable within an allelic series); with SIX6 [10], 11.6 upbm affinity estimate (log intensity, higher = more binding, comparable within an allelic series); with SIX6 [11], 11.6 upbm affinity estimate (log intensity, higher = more binding, comparable within an allelic series); with SIX6 [12], 11.4 upbm affinity estimate (log intensity, higher = more binding, comparable within an allelic series). Besides, in the test with SIX6 [13], the binding signal was 11.5 upbm affinity estimate (log intensity, higher = more binding, comparable within an allelic series).

Regarding CTCGATAC, the binding signal is 10.6 upbm affinity estimate (log intensity, higher = more binding, comparable within an allelic series) with SIX6 [1]; 10 upbm affinity estimate (log intensity, higher = more binding, comparable within an allelic series) with SIX6 [2]; 10.6 upbm affinity estimate (log intensity, higher = more binding, comparable within an allelic series) with SIX6 [3]; 9.7 upbm affinity estimate (log intensity, higher = more binding, comparable within an allelic series) in the test with SIX6 [4]; 10.2 upbm affinity estimate (log intensity, higher = more binding, comparable within an allelic series) in the test with SIX6 [5]; 10.6 upbm affinity estimate (log intensity, higher = more binding, comparable within an allelic series) with SIX6 [6]. Further, the binding signal is 10.1 upbm affinity estimate (log intensity, higher = more binding, comparable within an allelic series) with SIX6 [7]; 10.8 upbm affinity estimate (log intensity, higher = more binding, comparable within an allelic series) with SIX6 [8]; 10.8 upbm affinity estimate (log intensity, higher = more binding, comparable within an allelic series) in the test with SIX6 [9]; 10.6 upbm affinity estimate (log intensity, higher = more binding, comparable within an allelic series) in the test with SIX6 [10]; 10.4 upbm affinity estimate (log intensity, higher = more binding, comparable within an allelic series) with SIX6 [11]; 10.6 upbm affinity estimate (log intensity, higher = more binding, comparable within an allelic series) in the test with SIX6 [12]. Besides, the binding signal with SIX6 [13] is 10.5 upbm affinity estimate (log intensity, higher = more binding, comparable within an allelic series).

For the sequence AAGGCCGC, the binding signal in the test with SIX6 [1] was 8.93 upbm affinity estimate (log intensity, higher = more binding, comparable within an allelic series); in the test with SIX6 [2], 8.99 upbm affinity estimate (log intensity, higher = more binding, comparable within an allelic series); with SIX6 [3] it was 8.93 upbm affinity estimate (log intensity, higher = more binding, comparable within an allelic series); with SIX6 [4] it was 8.98 upbm affinity estimate (log intensity, higher = more binding, comparable within an allelic series); in the test with SIX6 [5] it was 8.92 upbm affinity estimate (log intensity, higher = more binding, comparable within an allelic series); with SIX6 [6] it was 8.92 upbm affinity estimate (log intensity, higher = more binding, comparable within an allelic series). In addition, the binding signal with SIX6 [7] was 8.97 upbm affinity estimate (log intensity, higher = more binding, comparable within an allelic series); with SIX6 [8], 8.93 upbm affinity estimate (log intensity, higher = more binding, comparable within an allelic series); in the test with SIX6 [9], 8.96 upbm affinity estimate (log intensity, higher = more binding, comparable within an allelic series); with SIX6 [10], 8.9 upbm affinity estimate (log intensity, higher = more binding, comparable within an allelic series); with SIX6 [11], 8.89 upbm affinity estimate (log intensity, higher = more binding, comparable within an allelic series); in the test with SIX6 [12], 8.92 upbm affinity estimate (log intensity, higher = more binding, comparable within an allelic series). Moreover, the binding signal with SIX6 [13] is 8.95 upbm affinity estimate (log intensity, higher = more binding, comparable within an allelic series); with NKX3-2 [14] it was 10.5 upbm affinity estimate (log intensity, higher = more binding, comparable within an allelic series); with NKX3-2 [15] it was 10.6 upbm affinity estimate (log intensity, higher = more binding, comparable within an allelic series).
